Experimental data reported in PubChem BioAssay.
Inconclusive results are not listed. Activity calls are given as the source filed them. Unless noted, no cut-off is given here; in the data, nearly all actives have AC50 up to about 26 µM.

Tests used:
[1] = viability loss in pontine glioma line – cell-based, SU-DIPG-XVII, MIPE5.0, CellTiter-Glo, qHTS, dose response (AID 1347060); conditions: CellTiter-Glo ATP luminescence;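 for AC50: cells exposed to compound for 48 hours before viability readout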
[2] = viability loss in pontine glioma line – cell-based, SU-DIPG-XIII, MIPE5.0, CellTiter-Glo, qHTS, dose response (AID 1347064; cut-off not given, nearly all actives have AC50 up to about 23 µM;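 for AC50: cells exposed to compound for 48 hours before the viability read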); conditions: CellTiter-Glo ATP luminescence
[3] = viability loss in pontine glioma line – cell-based, SU-DIPG-XXV, MIPE5.0, CellTiter-Glo, qHTS, dose response (AID 1347065); conditions: CellTiter-Glo ATP luminescence;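 note: cells exposed to compound for 48 hours before ATP readout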
[4] = JHH-DIPG-1 glioma cell viability, MIPE5.0 library, CellTiter-Glo luminescence, qHTS (AID 1347067); conditions: JHH-DIPG-1 glioma viability, CellTiter-Glo ATP luminescence;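 note: cells exposed to compound for 48 hours before readout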
[5] = growth inhibition of DIPG cells – cell-based, MIPE5.0 library, qHTS (AID 1347068; cut-off not given, nearly all actives have IC50 up to about 30 µM;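 for IC50: cells exposed to compound for 48 hours before viability readout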); conditions: SU-DIPG-XXV viability
[6] = viability loss with induced miR-34 in A549 – imaging, A549 dox-inducible miR-34, nuclei and caspase counts, primary screen (AID 1347080;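 active = compounds whose cell count with miR-34 switched on is under 0.7 times the count with it off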); conditions: A549 miR-34 inducible, Hoechst nuclei count, 48 h
[7] = MELAS cybrid and Rieske KO viability enhancers – cell-based, MELAS cybrids, Rieske KO mouse fibroblasts, CellTiter-Glo, primary screen (AID 1508586;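 active = mean z-score across replicates of 1.96 or higher in either the MELAS or the Rieske mutant cell line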;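 note: z relative to plate mean and SD of compound and empty wells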); conditions: low glucose
[8] = growth inhibition, single agent or in combination, cell-based, chromothripsis tumors, cisplatin or BGB combos (AID 1671449; in the data active = inhibition above about 80%;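 note: cells exposed for 96 hours; 0% = vehicle DMSO and 100% = killing by high DMSO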); conditions: LFS_MB_P medulloblastoma cells
[9] = growth inhibition, single agent and combos, cell-based, chromothripsis tumors, cisplatin or BGB combos (AID 1671450; in the data active = inhibition above about 80%;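 note: cells exposed to compound for four days; 0% = vehicle DMSO and 100% = cell killing by high DMSO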); conditions: HDN33 neuroblastoma cells, stronger effect = higher value
[10] = growth inhibition, single agents and combos, ICB984, cell-based, cisplatin or BGB combos, synergistic combos for chromothripsis tumors (AID 1671451; call rule not given here;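 note: cells exposed for 96 hours before readout; 0% = vehicle DMSO and 100% = killing by high DMSO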); conditions: ICB984 medulloblastoma cells, drug combinations, stronger effect = higher value
[11] = growth inhibition, single agents and combos, LFS_MB_1R, cell-based, cisplatin or BGB combos, synergistic combos for chromothripsis tumors (AID 1671452; in the data active = inhibition above about 80%;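 note: cells exposed for 96 hours before readout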); conditions: LFS_MB_1R medulloblastoma cells, stronger effect = higher value
[12] = growth inhibition, single agents and combos, HTB85, cell-based, BGB or cisplatin IC20 combos, synergistic combos for chromothripsis tumors (AID 1671453; in the data active = inhibition above about 80%;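 note: cells exposed for 96 hours before readout; 0% = vehicle DMSO and 100% = high DMSO killing control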); conditions: HTB85 osteosarcoma cells, drug combinations, stronger effect = higher value
[13] = growth inhibition, single agents and combos, CRL2098, cell-based, BGB or cisplatin IC20 combos, synergistic combos for chromothripsis tumors (AID 1671454; in the data active = inhibition above about 80%;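 note: cells exposed for 96 h before readout; 0% = vehicle DMSO and 100% = killing by high DMSO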); conditions: CRL2098 osteosarcoma cells, drug combinations, stronger effect = higher value
[14] = growth inhibition, single agents and combos, HD-MB03, cell-based, BGB or cisplatin IC20 combos, synergistic combos for chromothripsis tumors (AID 1671455; in the data active = inhibition above about 83%;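 note: 0% = vehicle DMSO and 100% = high DMSO as cytotoxic control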); conditions: HD-MB03 medulloblastoma cells, stronger effect = higher value
[15] = growth inhibition, single agents and combos, UWB1.289, cell-based, BGB or cisplatin combos, synergistic combos for chromothripsis tumors (AID 1671456; in the data active = inhibition above about 80%;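 note: cells exposed to compound for four days; 0% = vehicle DMSO and 100% = killing by high DMSO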); conditions: UWB1.289 ovarian carcinoma cells, stronger effect = higher value
[16] = growth inhibition, MDA-MB-436, cell-based, BGB or cisplatin combos, synergistic combos for chromothripsis tumors (AID 1671458; call rule not given here;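 note: cells exposed for 96 hours; 0% = vehicle DMSO and 100% = killing by high DMSO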); conditions: MDA-MB-436 breast carcinoma growth inhibition, drug combinations, stronger effect = higher value
[17] = BT084 cell growth, single and combined drugs, ICGC_MB145, cisplatin and BGB IC40 combos (AID 1671461; in the data active = inhibition above about 80%;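 note: cells exposed to drugs for 96 hours; 0% = vehicle DMSO and 100% = high DMSO full killing control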); conditions: BT084 medulloblastoma cells, drug combinations, stronger effect = higher value
[18] = RCMB18 cell growth, single agent and combined, cisplatin and BGB IC40 combos (AID 1671462; in the data active = inhibition above about 80%;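 note: cells exposed to compound for four days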); conditions: RCMB18 medulloblastoma cells, stronger effect = higher value
[19] = CRL1545 cell growth, single agent and combined, cisplatin and BGB IC20 combos (AID 1671464; in the data active = inhibition above about 80%;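 note: cells exposed to compound for 96 hours before readout; 0% = vehicle DMSO and 100% = high DMSO killing control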); conditions: CRL1545 osteosarcoma cells, stronger effect = higher value
[20] = stronger effect = lower value, cell number ratio, induced over uninduced
[21] = measured here: relative caspase fold change +Dox/-Dox
[22] = measured here: total cells with miR-34 induction, stronger effect = lower value
[23] = measured here: total cells without miR-34 induction
[24] = MELAS cybrid survival, CellTiter-Glo 48 h, stronger effect = higher value
[25] = Rieske KO mouse fibroblast survival, CellTiter-Glo 72 h
[26] = measured here: combination with BGB IC40, at 0.05 µM
[27] = measured here: with BGB IC20 combination, at 0.5 µM
[28] = measured here: with cisplatin IC20 combination, at 0.5 µM
[29] = measured here: combination with cisplatin, at 0.5 µM

CCN1CCN(Cc2ccc(NC(=O)c3ccc(C)c(NC(=O)c4cncc(-c5cccs5)c4)c3)cc2C(F)(F)F)CC1
AC50 [1]: 5900 nM (active)
AC50 [2]: 14800 nM (active)
AC50 [3]: 1050 nM (active)
AC50 [4]: 2630 nM (active)
IC50 [5]: 4170 nM (active)

CN(C)C/C=C/C(=O)Nc1ccc(C(=O)N2CCC[C@@H](Nc3ncc(Cl)c(-c4c[nH]c5ccccc45)n3)C2)cc1
AC50 [1]: 590 nM (active)
AC50 [2]: 295 nM (active)
AC50 [3]: 235 nM (active)
AC50 [4]: 332 nM (active)
IC50 [5]: 833 nM (active)

C=CC(=O)Nc1ccc2ncnc(Nc3cccc(Br)c3)c2c1
AC50 [1]: 10500 nM (active)
AC50 [2]: 18600 nM (active)
AC50 [3]: 9340 nM (active)
AC50 [4]: 13200 nM (active)
IC50 [5]: 4680 nM (active)
fold change [6, 20]: 0.91 (inactive)
fold change [6, 21]: 0.865
cell count [6, 22]: 3490
cell count [6, 23]: 3830
z-score [7, 24]: -0.254 (inactive)
z-score [7, 25]: -0.0488

Cc1cc(Nc2ncc(Cl)c(Nc3ccccc3S(=O)(=O)C(C)C)n2)c(OC(C)C)cc1C1CCNCC1
AC50 [1]: 2950 nM (active)
AC50 [2]: 1320 nM (active)
AC50 [3]: 934 nM (active)
AC50 [4]: 1660 nM (active)
IC50 [5]: 3320 nM (active)
fold change [6, 20]: 0.935 (inactive)
fold change [6, 21]: 0.748
cell count [6, 22]: 3290
cell count [6, 23]: 3520
z-score [7, 24]: -0.455 (inactive)
z-score [7, 25]: -0.428

NC1CCC(N[C@@H]2C[C@H]2c2ccccc2)CC1 (stereo partly specified)
outcome [1]: inactive
outcome [2]: inactive
outcome [3]: inactive
outcome [4]: inactive
outcome [5]: inactive
inhibition ([8]; at 0.5 µM, stronger effect = higher value): 20.5% (inactive)
inhibition ([8]; measured here: combination with BGB IC20, at 0.005 µM): -7.63%
inhibition ([8]; measured here: combination with BGB IC40, at 0.005 µM): -36.6%
inhibition [8, 26]: -4.73%
inhibition ([8]; measured here: combination with cisplatin, at 0.5 µM, stronger effect = higher value): 61.5%
inhibition ([8]; measured here: combination with cisplatin, at 5 µM, stronger effect = higher value): -33.8%
inhibition ([9]; BGB combo, at 5 µM): -29.3%
inhibition ([9]; at 0.5 µM): -3.39% (inactive)
inhibition ([9]; cisplatin combo, at 5 µM): -5%
inhibition [9, 27]: -15.4%
inhibition [9, 28]: -4.58%
inhibition ([9]; single agent, at 5 µM): -15%
inhibition ([10]; BGB IC20 combo, at 0.005 µM): 1.45%
inhibition ([10]; BGB IC40 combo, at 0.005 µM): -40%
inhibition ([10]; BGB IC40 combo, at 0.05 µM): -44.5%
inhibition ([10]; at 0.5 µM): -31.6% (inactive)
inhibition ([10]; cisplatin combo, at 0.05 µM): -50.3%
inhibition ([10]; cisplatin combo, at 0.5 µM): -54.9%
inhibition ([10]; cisplatin combo, at 5 µM): -29.9%
inhibition ([10]; measured here: 5 uM single agent, at 5 µM): -0.182%
inhibition ([11]; at 0.5 µM): -25.6% (inactive)
inhibition [11, 26]: -43.6%
inhibition [11, 29]: -41.7%
inhibition ([11]; measured here: combination with cisplatin, at 5 µM): -14.7%
inhibition ([12]; at 0.5 µM): 0.26% (inactive)
inhibition ([12]; measured here: with BGB IC20, at 0.5 µM): 13%
inhibition ([12]; measured here: with BGB IC20, at 5 µM): 4.36%
inhibition ([12]; measured here: with cisplatin IC20, at 0.5 µM): -8.09%
inhibition ([12]; measured here: with cisplatin IC20, at 5 µM): 0.769%
inhibition ([12]; single agent, at 5 µM): 26.6%
inhibition ([13]; at 0.5 µM): -30% (inactive)
inhibition ([13]; measured here: combination with BGB at IC20, at 0.5 µM): 8.8%
inhibition ([13]; measured here: combination with cisplatin at IC20, at 0.5 µM): -54.3%
inhibition ([14]; at 0.5 µM): -7.1% (inactive)
inhibition ([14]; measured here: combo with BGB at IC20, at 0.5 µM): -21.2%
inhibition ([14]; measured here: combo with cisplatin at IC20, at 0.5 µM): 17.1%
inhibition ([15]; at 0.5 µM): -1.76% (inactive)
inhibition ([15]; measured here: inhibition with BGB combination, at 0.05 µM): -8.52%
inhibition ([15]; measured here: inhibition with cisplatin combination, at 0.05 µM): -20.9%
inhibition ([16]; at 0.5 µM): -9.19% (inactive)
inhibition ([16]; measured here: BGB combination, at 0.5 µM): -1.28%
inhibition ([16]; measured here: BGB combination, at 5 µM): -16.2%
inhibition ([16]; measured here: cisplatin combination, at 0.5 µM): -20.5%
inhibition ([16]; measured here: cisplatin combination, at 5 µM): -12.9%
inhibition ([17]; at 0.5 µM): -8.52% (inactive)
inhibition ([17]; cisplatin combination, at 0.5 µM): -9.89%
inhibition ([17]; cisplatin combination, at 5 µM): -5.53%
inhibition ([17]; measured here: BGB IC40 combination 0.05 uM, at 0.05 µM): 65.9%
inhibition ([17]; single agent, at 5 µM): 3.43%
inhibition ([18]; at 0.5 µM): -11.5% (inactive)
inhibition ([18]; cisplatin combo, at 5 µM): -6.41%
inhibition ([18]; measured here: BGB IC40 combination, at 0.05 µM): -13.6%
inhibition [18, 29]: -9.08%
inhibition ([18]; single agent, at 5 µM): -32.3%
inhibition ([19]; at 0.5 µM): -40.7% (inactive)
inhibition [19, 27]: -47.5%
inhibition [19, 28]: -37.3%
inhibition ([19]; single agent, at 0.05 µM): -32.5%
inhibition ([19]; single agent, at 5 µM): -26.5%
